Results filed as inconclusive are left out. A call without a number means that no potency is given here. Activity calls are given as the source filed them. Calls follow the shape of the dose curve; as a rule, active = well fitted inhibition curve with a large enough effect; inconclusive = small, poorly fitted or top-dose-only effect; inactive = flat fitted curve, though single readings scatter.
Assays:
Test in all cases: qHTS profiling for inhibitors of Plasmodium falciparum proliferation (AID 504749); also: nearly all actives have a fitted effect of over 60% in size
Conditions in all cases: P. falciparum in erythrocytes, SYBR Green DNA, 72 h; series mostly up to 28.7 µM
[1] = system: CP201
Procedure, shortened: (§1)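 In a 72 h erythrocytic culture (37 C, humidified, 5% CO2) at 2.5% hematocrit and 0.3% starting parasitemia, compounds were tested; SYBR Green I in detergent lysis buffer stained parasite DNA overnight.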

[2] = system: CP211
Procedure, shortened: as §1

[3] = system: CP215
Procedure, shortened: as §1

[4] = system: CP217
Procedure, shortened: as §1

[5] = system: CP237
Procedure, shortened: as §1

[6] = system: CP238
Procedure, shortened: as §1

[7] = system: CP247
Procedure, shortened: as §1

[8] = system: CP250
Procedure, shortened: as §1

[9] = system: CP252
Procedure, shortened: as §1

[10] = system: CP256
Procedure, shortened: as §1

[11] = system: CP260
Procedure, shortened: as §1

[12] = system: CP262
Procedure, shortened: as §1

[13] = system: CP265
Procedure, shortened: as §1

[14] = system: CP266
Procedure, shortened: as §1

[15] = system: CP268
Procedure, shortened: as §1

[16] = system: CP269
Procedure, shortened: as §1

[17] = system: CP286
Procedure, shortened: as §1

[18] = system: CP291
Procedure, shortened: as §1

[19] = system: CP297
Procedure, shortened: as §1

[20] = system: CP203
Procedure, shortened: as §1
Potency is read from the fitted curve at half-maximal effect.

Row | Structure (SMILES) | Potency [1] | Potency [2] | Potency [3] | Potency [4] | Potency [5] | Potency [6] | Potency [7] | Potency [8] | Potency [9] | Potency [10] | Potency [11] | Potency [12] | Potency [13] | Potency [14] | Potency [15] | Potency [16] | Potency [17] | Potency [18] | Potency [19] | Potency [20]
1 | CN(C)C(=S)SSC(=S)N(C)C | 4.26 µM (active) | 2.69 µM (active) | 5.36 µM (active) | 3.98 µM (active) | 1.58 µM (active) | 3.55 µM (active) | 2.82 µM (active) | 3.16 µM (active) | 3.98 µM (active) | 3.55 µM (active) | 0.891 µM (active) | 2.13 µM (active) | 3.98 µM (active) | 4.78 µM (active) | 3.01 µM (active) | 2.13 µM (active) | 1.26 µM (active) | 3.01 µM (active) | 4.26 µM (active) | 
2 | CNC(=O)NC(O)C(Cl)(Cl)Cl (stereo not drawn) | inactive | inactive | inactive | inactive | inactive | inactive | inactive | inactive | inactive | inactive | inactive | inactive | inactive | inactive | inactive | inactive | inactive | inactive | inactive | 
3 | CC(C)(C)OC(=O)c1ncn2c1[C@@H]1CCCN1C(=O)c1c(Br)cccc1-2 | inactive | inactive | inactive | inactive | inactive | inactive | inactive | inactive | inactive | inactive | inactive | inactive | inactive | inactive | inactive | inactive | inactive | inactive | inactive | 
4 | C[C@H]1C(=O)O[C@@H]2CCN3CC=C(COC(=O)[C@](C)(O)[C@]1(C)O)[C@H]23 | inactive | inactive | inactive | inactive | inactive | inactive | inactive | inactive | inactive | inactive | inactive | inactive | inactive | inactive | inactive | inactive | inactive | inactive | inactive | inactive
5 | Oc1c(Br)cc(Br)cc1Br | inactive | inactive | inactive | inactive | inactive | inactive | inactive | inactive | inactive | inactive | inactive | inactive | inactive | inactive | inactive | inactive | inactive | inactive |  | 
6 | C[C@]12CC[C@H]3[C@@H](CC=C4C[C@@H](O)CC[C@@]43C)[C@@H]1CC[C@@H]2O | inactive | inactive | inactive | inactive | inactive | inactive | inactive | inactive | inactive | inactive | inactive | inactive | inactive | inactive | inactive | inactive | inactive | inactive | inactive | 
7 | CC[C@]1(O)CC[C@H]2[C@@H]3CCC4=CCCC[C@@H]4[C@H]3CC[C@@]21C | inactive | inactive | inactive |  | inactive | inactive | inactive |  | inactive |  | inactive | inactive |  | inactive | inactive | inactive | inactive | inactive | inactive | 
8 | CC(C)(O)C(Cl)(Cl)Cl |  |  | 8.49 µM (active) |  | 3.16 µM (active) | 10 µM (active) | 10 µM (active) | 12.6 µM (active) |  | 10 µM (active) | 3.55 µM (active) | inactive | 2.51 µM (active) |  | 6.01 µM (active) | 4.26 µM (active) | 5.62 µM (active) | 15.1 µM (active) |  | 
9 | CCCCCCCCC(=O)NCc1ccc(O)c(OC)c1 | inactive | inactive | inactive | inactive | inactive | inactive | inactive | inactive | inactive | inactive | inactive | inactive | inactive |  | inactive | inactive | inactive | inactive | inactive | 
10 | Clc1ccc(CO/N=C(\Cn2ccnc2)c2ccc(Cl)cc2Cl)c(Cl)c1 |  |  | 6.75 µM (active) | 3.98 µM (active) | 3.98 µM (active) | 5.01 µM (active) | 4.47 µM (active) | 7.08 µM (active) | 6.31 µM (active) |  | 7.08 µM (active) | 15.1 µM (active) | 4.47 µM (active) |  |  | 13.5 µM (active) | 5.62 µM (active) | 12 µM (active) | 4.78 µM (active) | 
11 | CN1C(=O)CN=C(c2ccccc2)c2cc([N+](=O)[O-])ccc21 | inactive | inactive |  | inactive | inactive | inactive | inactive | inactive | inactive | inactive | inactive | inactive | inactive | inactive | inactive | inactive | inactive | inactive | inactive | 
12 | CC(Cc1ccccc1)NCc1ccccc1Cl (stereo not drawn) | inactive | inactive | inactive |  |  |  |  | inactive |  |  |  | inactive | 11.2 µM (active) | inactive |  |  | inactive |  | inactive | 
13 | Oc1ccc2[nH]cc(CCCCN3CC=C(c4ccccc4)CC3)c2c1 |  |  |  |  | 5.62 µM (active) |  | 7.08 µM (active) |  |  |  |  |  |  |  |  |  |  |  | 15.1 µM (active) | 
14 | COC(=O)C1=CCCN(C)C1 | inactive | inactive | inactive | inactive | inactive | inactive | inactive | inactive | inactive | inactive |  | inactive | inactive | inactive | inactive | inactive | inactive | inactive | inactive | 
15 | C=CCOC(Cn1ccnc1)c1ccc(Cl)cc1Cl (stereo not drawn) |  |  | 12 µM (active) | 11.2 µM (active) | 4.47 µM (active) |  |  | 10 µM (active) |  | inactive | 10 µM (active) | inactive |  |  | 15.1 µM (active) | 15.1 µM (active) | 11.2 µM (active) | 12 µM (active) | 6.75 µM (active) | 
16 | C#C[C@]1(O)CC[C@H]2[C@@H]3CCC4=CC(=O)CCC4=C3C=C[C@@]21CC |  | inactive |  |  | 0.178 µM (active) |  | 3.55 µM (active) |  |  |  |  |  |  |  |  |  |  |  |  | 
17 | COP(=O)(OC)C(O)C(Cl)(Cl)Cl (stereo not drawn) | inactive | inactive | inactive | inactive | inactive | inactive | inactive | inactive | inactive | inactive | inactive | inactive | inactive | inactive | inactive | inactive | inactive | inactive | inactive | 

Row | Structure (SMILES) | Potency [1] | Potency [2] | Potency [3] | Potency [4] | Potency [5] | Potency [6] | Potency [7] | Potency [8] | Potency [9] | Potency [10] | Potency [11] | Potency [12] | Potency [13] | Potency [14] | Potency [15] | Potency [16] | Potency [17] | Potency [18] | Potency [19] | Potency [20]
18 | CN1C(=O)[C@@H](NC(=O)c2cc3ccccc3[nH]2)N=C(c2ccccc2)c2ccccc21 | inactive |  |  |  |  |  | inactive |  |  |  |  | inactive |  |  |  |  |  |  |  | 
19 | ClC1=C(Cl)C2(Cl)C(CBr)CC1(Cl)C2(Cl)Cl (stereo not drawn) | inactive | inactive | inactive | inactive | inactive | inactive | inactive | inactive | inactive | inactive |  | inactive | inactive | inactive | inactive | inactive | inactive | inactive | inactive | 
20 | C[C@]12Cc3nonc3C[C@@H]1CC[C@@H]1[C@@H]2CC[C@@]2(C)[C@H]1CC[C@]2(C)O | inactive | inactive | inactive |  | inactive | inactive | inactive | inactive | inactive | inactive | inactive | inactive | inactive | inactive | inactive | inactive | inactive | inactive | inactive | 
21 | N#Cc1nn(-c2c(Cl)cc(C(F)(F)F)cc2Cl)c(N)c1S(=O)C(F)(F)F (stereo not drawn) | 13.5 µM (active) |  |  | 8.91 µM (active) | 5.01 µM (active) |  |  | 11.2 µM (active) |  |  | 8.91 µM (active) | 10.7 µM (active) |  |  | 6.01 µM (active) | 15.1 µM (active) | 5.01 µM (active) | 6.75 µM (active) | 10.7 µM (active) | 
22 | OC(O)C(Cl)(Cl)Cl | inactive | inactive | inactive | inactive | inactive | inactive | inactive | inactive | inactive | inactive | inactive | inactive |  |  | inactive | inactive | inactive | inactive |  | 
23 | O=C(NC(=O)c1c(F)cccc1F)Nc1cc(Cl)c(OC(F)(F)C(F)C(F)(F)F)cc1Cl (stereo not drawn) | inactive | inactive | inactive |  |  |  |  |  |  | 8.91 µM (active) | 10 µM (active) | inactive | 7.94 µM (active) | inactive | inactive | inactive |  | inactive | inactive | 
24 | O=C(O)c1nn(Cc2ccc(Cl)cc2Cl)c2ccccc12 | inactive | inactive | inactive | inactive | inactive | inactive | inactive | inactive | inactive | inactive | inactive | inactive | inactive | inactive | inactive | inactive | inactive | inactive | inactive | 
25 | Cc1c(Cl)c(=O)oc2cc(OP(=O)(OCCCl)OCCCl)ccc12 | 13.5 µM (active) | 9.53 µM (active) | 9.53 µM (active) | 8.91 µM (active) | 7.94 µM (active) | 8.91 µM (active) |  | 8.91 µM (active) | 8.91 µM (active) | 10 µM (active) |  | 7.57 µM (active) | 7.94 µM (active) |  | 12 µM (active) | 12 µM (active) | 11.2 µM (active) | 7.57 µM (active) | 12 µM (active) | 
26 | C[N+](C)(C)CCOC(=O)C(O)(c1ccccc1)c1ccccc1 | inactive | inactive | inactive | inactive | inactive | inactive | inactive | inactive | inactive | inactive | inactive | inactive | inactive |  | inactive | inactive | inactive | inactive | inactive | 
27 | COCC(=O)N(c1c(C)cccc1C)C(C)C(=O)OC (stereo not drawn) | inactive | inactive | inactive |  | inactive |  |  |  |  | inactive | inactive | inactive |  | inactive | inactive | inactive | inactive | inactive | inactive | 
28 | O=C(CCCN1CCC(n2c(=O)[nH]c3ccccc32)CC1)c1ccc(F)cc1 |  |  | 4.55 µM (active) | 3.98 µM (active) | 1.41 µM (active) | 3.55 µM (active) | 3.55 µM (active) | 2.82 µM (active) |  | 3.55 µM (active) | 1.58 µM (active) | inactive | 1.12 µM (active) |  | 3.61 µM (active) | 1.81 µM (active) | 2 µM (active) | 6.42 µM (active) |  | 
29 | CN1C[C@@H](NS(=O)(=O)N(C)C)C[C@@H]2c3cccc4c3c(cn4C)C[C@H]21 | inactive |  | inactive | inactive |  | inactive | inactive | inactive | inactive |  |  | inactive | inactive |  | inactive |  |  | inactive |  | 
30 | C[C@]12C=CC(=O)C=C1CC[C@@H]1[C@@H]2CC[C@@]2(C)[C@H]1CC[C@]2(C)O |  |  |  | inactive | inactive | inactive | inactive | inactive | inactive | inactive | inactive | inactive | inactive |  |  |  | inactive |  | 19 µM (active) | 
31 | COP(=O)(OC)OC=C(Cl)Cl | inactive | inactive | inactive | inactive | inactive | inactive | inactive | inactive | inactive | inactive | inactive | inactive | inactive | inactive | inactive | inactive | inactive | inactive | inactive | 
32 | CN1CCc2cc(Cl)c(O)cc2[C@H]2c3ccccc3CC[C@@H]21 | inactive |  |  |  | 5.62 µM (active) |  |  |  |  |  |  | inactive |  |  |  |  | 11.2 µM (active) |  |  | 
33 | CCS(=O)(=O)C(C)(C)S(=O)(=O)CC | inactive |  | inactive | inactive | inactive | inactive | inactive | inactive | inactive | inactive | inactive | inactive | inactive | inactive | inactive | inactive | inactive | inactive | inactive | 
